{"source": "PubChem BioAssay (Tox21)", "note": "Inconclusive results are not listed. A number with no mark means an inactive call. Active and inactive are the calls of the source. Calls follow the shape of the dose curve; as a rule, active = well fitted cell-killing curve with a large enough effect in the repeat runs; inconclusive = weak or mixed curves, or effect the other way; inactive = flat fitted curve, though single readings scatter. % is scaled to controls: 0 for no effect and ±100 for the full control effect; potency is read from the fitted curve at half-maximal effect."}
{"experiment": "cAMP Responsive Elements (CRE) small molecule antagonists, cell-based qHTS assay: qHTS cell viability counter screen (AID 2060913); also: nearly all actives have a fitted effect of over 40% in size", "conditions": "CRE-bla HEK293T viability, CellTiter-Glo luminescence, 5 h; series mostly up to 92.4 µM; viability change, negative = cytotoxic: at the top concentration", "procedure,_shortened": "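Cytotoxicity read in the same wells as the CRE-bla HEK293T antagonist assay: after 3 h compound with 0.25 uM NKH477 final and 2 h beta-lactamase substrate, CellTiter-Glo luminescence measured.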"}
{"smiles": "CC(=O)c1c(C)c([N+](=O)[O-])c(C(C)(C)C)c([N+](=O)[O-])c1C", "viability change, negative = cytotoxic": "-7.78%"}
{"smiles": "CCCCCCCCCCCCCCCS(=O)(=O)Oc1ccccc1", "viability change, negative = cytotoxic": "0.0892% [at 42.5 µM]"}
{"smiles": "CCCCCCCCO", "Potency": "inactive"}
{"smiles": "CCCCCCOC(=O)CC", "viability change, negative = cytotoxic": "0.721%"}
{"smiles": "CCCCC(CC)COC(=O)CCCCCCCCC(=O)OCC(CC)CCCC", "note": "(configuration not stated)", "viability change, negative = cytotoxic": "0.97%"}
{"smiles": "Clc1nc2ccccc2nc1Cl", "viability change, negative = cytotoxic": "0.495%"}
{"smiles": "CCN(CC)CCOC(=O)C1(c2ccccc2)CCCC1", "viability change, negative = cytotoxic": "-3.95% [at 42.5 µM]"}
{"smiles": "COc1ccc(C(=O)NCc2ccc(OCCN(C)C)cc2)cc1OC", "viability change, negative = cytotoxic": "3.79% [at 42.5 µM]"}
{"smiles": "Nc1ccc([N+](=O)[O-])cc1O", "viability change, negative = cytotoxic": "16.8%"}
{"smiles": "CCC(=O)OCCc1ccccc1", "viability change, negative = cytotoxic": "-6.32%"}
{"smiles": "O=C(O)Cc1cccc2ccccc12", "Potency": "inactive"}
{"smiles": "CC(=O)OCC1=C(C(=O)O)N2C(=O)[C@@H](NC(=O)Cc3cccs3)[C@H]2SC1", "viability change, negative = cytotoxic": "4.63% [at 42.5 µM]"}
{"smiles": "CCn1cc(C(=O)O)c(=O)c2ccc(C)nc21", "Potency": "inactive"}
{"smiles": "C=C1c2cccc(O)c2C(O)=C2C(=O)[C@]3(O)C(O)=C(C(N)=O)C(=O)[C@@H](N(C)C)[C@@H]3[C@@H](O)[C@H]12", "viability change, negative = cytotoxic": "5.53% [at 42.5 µM]"}
{"smiles": "CCO[Si](CCCN)(OCC)OCC", "Potency": "inactive"}
{"smiles": "CC(CCC(=O)O)C(=O)O", "note": "(configuration not stated)", "viability change, negative = cytotoxic": "-0.678%"}
{"smiles": "C[C@H]1[C@H](NC(=O)/C(=N/OC(C)(C)C(=O)O)c2csc(N)n2)C(=O)N1S(=O)(=O)O", "note": "(stereo in doubt)", "viability change, negative = cytotoxic": "-1.06% [at 42.5 µM]"}
{"smiles": "CC(=O)CCC(=O)O", "Potency": "inactive"}
{"smiles": "CCCCCCCCCCCCCCNCCO", "viability change, negative = cytotoxic": "-1.28% [at 42.5 µM]"}
{"smiles": "CC(=O)Oc1ccccc1C(=O)Nc1ncc([N+](=O)[O-])s1", "Potency": "7.5 µM (active)"}
{"smiles": "CC(C)=C1CC[C@@H](C)CC1=O", "viability change, negative = cytotoxic": "7.69%"}
{"smiles": "CC(=O)OCCOCCOCCOC(C)=O", "Potency": "inactive"}
